# Measurements as given in the supplement of paper PMC10037445.
# Over roughly 2,900 compounds, “NF-kB SEAP reporter activity, fold change vs agonist alone” has its median near 0.99; the highest 2% begin near 2.6. The full list was thinned out, with the highest values kept by preference.
# Assays:
# [1] = test system: RAW-Dual; assay: NF-kB SEAP reporter activity, fold change vs agonist alone; cytotoxicity flag (confluency mask): not cytotoxic; higher = enhanced NF-kB activity
# Procedure, shortened: (§1)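 Library stock was pin-tooled at 50 nL into 384-well plates of RAW-Dual macrophages (50,000 cells/well, DMEM), followed 1 h later by a PRR agonist, and the cells were kept at 37 °C, 5% CO2. Supernatant collected after 20 hours was read for IRF by QuantiLuc luminescence and for NF-κB by QuantiBlue absorbance at 620 nm. Reporter activity is fold change over agonist-alone wells, and a well counted as cytotoxic when its IncuCyte confluency was below 70% of agonist controls in both mask sets.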
# [2] = test system: RAW-Dual; assay: NF-kB SEAP reporter activity, fold change vs agonist alone; higher = enhanced NF-kB activity; details: library stock concentration (final ~1000-fold dilution): 10 mM
# Procedure, shortened: as §1
# [3] = test system: RAW-Dual; assay: NF-kB SEAP reporter activity, fold change vs agonist alone; cytotoxicity flag (confluency mask): cytotoxic (confluency <70% of control); higher = enhanced NF-kB activity
# Procedure, shortened: as §1
# [4] = agonist: ODN 1826 (TLR9) 0.5 ug/mL
# [5] = agonist: Pam2CSK4 (TLR2/6) 0.1 ug/mL
# [6] = agonist: Pam3CSK4 (TLR2/1) 0.1 ug/mL
# [7] = cytotoxicity flag (confluency mask): not cytotoxic, agonist: Imiquimod (TLR7) […]
# [8] = cytotoxicity flag (confluency mask): not cytotoxic, agonist: MPLA (TLR4) […]
smiles,measurement,setting,value
CS(=O)(=O)O.Cc1c(O)cccc1C(=O)NC(CSc1ccccc1)C(O)CN1CC2CCCCC2CC1C(=O)NC(C)(C)C (configuration not stated) (library stock concentration (final ~1000-fold dilution): 10 mM),NF-kB SEAP reporter activity,[1]; agonist: LPS (TLR4) 0.1 ug/mL,4.08
same,NF-kB SEAP reporter activity,[1]; [4],1.02
same,NF-kB SEAP reporter activity,[1]; [5],0.418
same,NF-kB SEAP reporter activity,[1]; [6],0.656
CS(=O)(=O)O.Cc1c(O)cccc1C(=O)NC(CSc1ccccc1)C(O)CN1CC2CCCCC2CC1C(=O)NC(C)(C)C (configuration not stated),NF-kB SEAP reporter activity,[2]; [7],2.13
same,NF-kB SEAP reporter activity,[2]; [8],2.22
C=C(C)C(=O)Nc1cccc(-c2ncnc3[nH]cc(C(=O)OCC)c23)c1,NF-kB SEAP reporter activity,[2]; [7],1.01
same,NF-kB SEAP reporter activity,[2]; [8],1.18
C=C(C)C(=O)Nc1cccc(-c2ncnc3[nH]cc(C(=O)OCC)c23)c1 (library stock concentration (final ~1000-fold dilution): 10 mM),NF-kB SEAP reporter activity,[1]; agonist: LPS (TLR4) 0.1 ug/mL,1.36
same,NF-kB SEAP reporter activity,[1]; [4],1.14
same,NF-kB SEAP reporter activity,[1]; [5],1.44
same,NF-kB SEAP reporter activity,[1]; [6],1.27
C=C1C(=O)OC2/C=C(\C)CC/C=C(\C)CCC12 (configuration not stated),NF-kB SEAP reporter activity,[2]; [7],0.262
same,NF-kB SEAP reporter activity,[2]; [8],0.198
C=C1C(=O)OC2/C=C(\C)CC/C=C(\C)CCC12 (configuration not stated) (library stock concentration (final ~1000-fold dilution): 10 mM),NF-kB SEAP reporter activity,[1]; agonist: LPS (TLR4) 0.1 ug/mL,0.231
same,NF-kB SEAP reporter activity,[1]; [4],0.213
same,NF-kB SEAP reporter activity,[1]; [5],0.153
same,NF-kB SEAP reporter activity,[1]; [6],0.197
CC(=O)ON=C1C(c2c(O)[nH]c3cc(Br)ccc23)=Nc2ccccc21,NF-kB SEAP reporter activity,[2]; [7],1.07
same,NF-kB SEAP reporter activity,[2]; [8],1.48
CC(=O)ON=C1C(c2c(O)[nH]c3cc(Br)ccc23)=Nc2ccccc21 (library stock concentration (final ~1000-fold dilution): 10 mM),NF-kB SEAP reporter activity,[1]; agonist: LPS (TLR4) 0.1 ug/mL,3.28
same,NF-kB SEAP reporter activity,[1]; [4],1.19
same,NF-kB SEAP reporter activity,[1]; [5],1.55
same,NF-kB SEAP reporter activity,[1]; [6],1.41
CCN(CC)CCOC(=O)C(Cc1cccc2ccccc12)CC1CCCO1.O=C(O)C(=O)O (configuration not stated) (library stock concentration (final ~1000-fold dilution): 10 mM),NF-kB SEAP reporter activity,[1]; agonist: LPS (TLR4) 0.1 ug/mL,1.08
same,NF-kB SEAP reporter activity,[1]; [4],0.731
same,NF-kB SEAP reporter activity,[1]; [5],0.761
same,NF-kB SEAP reporter activity,[1]; [6],1.01
CCN(CC)CCOC(=O)C(Cc1cccc2ccccc12)CC1CCCO1.O=C(O)C(=O)O (configuration not stated),NF-kB SEAP reporter activity,[2]; [8],0.821
Nc1nc(NCCNc2ncc(-n3ccnc3)c(-c3ccc(Cl)cc3Cl)n2)ccc1[N+](=O)[O-] (library stock concentration (final ~1000-fold dilution): 10 mM),NF-kB SEAP reporter activity,[1]; agonist: LPS (TLR4) 0.1 ug/mL,2.5
same,NF-kB SEAP reporter activity,[1]; [4],2.96
same,NF-kB SEAP reporter activity,[1]; [5],1.46
same,NF-kB SEAP reporter activity,[1]; [6],2.83
Nc1nc(NCCNc2ncc(-n3ccnc3)c(-c3ccc(Cl)cc3Cl)n2)ccc1[N+](=O)[O-],NF-kB SEAP reporter activity,[2]; [7],2.49
same,NF-kB SEAP reporter activity,[2]; [8],2.25
Cc1cncc(CN2CCC(=C3c4ccc(Cl)cc4CCc4cccnc43)CC2)c1.O=C(O)/C=C/C(=O)O (library stock concentration (final ~1000-fold dilution): 10 mM),NF-kB SEAP reporter activity,[3]; agonist: LPS (TLR4) 0.1 ug/mL,0.652
same,NF-kB SEAP reporter activity,[3]; [4],0.37
same,NF-kB SEAP reporter activity,[3]; [5],0.456
same,NF-kB SEAP reporter activity,[3]; [6],0.408
Cc1cncc(CN2CCC(=C3c4ccc(Cl)cc4CCc4cccnc43)CC2)c1.O=C(O)/C=C/C(=O)O,NF-kB SEAP reporter activity,"[2]; cytotoxicity flag (confluency mask): cytotoxic (confluency <70% of control), agonist: Imiquimod (TLR7) […]",1.02
same,NF-kB SEAP reporter activity,"[2]; cytotoxicity flag (confluency mask): cytotoxic (confluency <70% of control), agonist: MPLA (TLR4) […]",0.719
CCC1OC(=O)C(C)C(OC2CC(C)(OC)C(O)C(C)O2)C(C)C(OC2OC(C)CC(N(C)C)C2O)C(C)(O)CC(C)CN(C)C(C)C(O)C1(C)O.O.O (configuration not stated),NF-kB SEAP reporter activity,[2]; [7],0.506
same,NF-kB SEAP reporter activity,[2]; [8],1.46
CCC1OC(=O)C(C)C(OC2CC(C)(OC)C(O)C(C)O2)C(C)C(OC2OC(C)CC(N(C)C)C2O)C(C)(O)CC(C)CN(C)C(C)C(O)C1(C)O.O.O (configuration not stated) (library stock concentration (final ~1000-fold dilution): 10 mM),NF-kB SEAP reporter activity,[1]; agonist: LPS (TLR4) 0.1 ug/mL,1.49
same,NF-kB SEAP reporter activity,[1]; [4],0.371
same,NF-kB SEAP reporter activity,[1]; [5],0.896
same,NF-kB SEAP reporter activity,[1]; [6],0.978
